Source: ChEMBL document CHEMBL3988442, “University of Dundee, Small-Polar-MMV Screening Library” (2021)
Screen size: about 67,000 compounds; about 300 (0.45%) showed an effect of 50% or more. What follows is part of a selection rich in strong results, with near analogues and random picks from the rest.

What follows are molecules tested against Polyketide synthase Pks13 (Mycobacterium tuberculosis (strain ATCC 25618 / H37Rv)) (UniProt I6X8D2) (assay: Mycobacterium tuberculosis Polyketide synthase 13 Thioesterase (PKS13)). Conditions: 30 µM.
Polyketide synthase Pks13 (Mycobacterium tuberculosis (strain ATCC 25618 / H37Rv)), sequence (I6X8D2 whole entry): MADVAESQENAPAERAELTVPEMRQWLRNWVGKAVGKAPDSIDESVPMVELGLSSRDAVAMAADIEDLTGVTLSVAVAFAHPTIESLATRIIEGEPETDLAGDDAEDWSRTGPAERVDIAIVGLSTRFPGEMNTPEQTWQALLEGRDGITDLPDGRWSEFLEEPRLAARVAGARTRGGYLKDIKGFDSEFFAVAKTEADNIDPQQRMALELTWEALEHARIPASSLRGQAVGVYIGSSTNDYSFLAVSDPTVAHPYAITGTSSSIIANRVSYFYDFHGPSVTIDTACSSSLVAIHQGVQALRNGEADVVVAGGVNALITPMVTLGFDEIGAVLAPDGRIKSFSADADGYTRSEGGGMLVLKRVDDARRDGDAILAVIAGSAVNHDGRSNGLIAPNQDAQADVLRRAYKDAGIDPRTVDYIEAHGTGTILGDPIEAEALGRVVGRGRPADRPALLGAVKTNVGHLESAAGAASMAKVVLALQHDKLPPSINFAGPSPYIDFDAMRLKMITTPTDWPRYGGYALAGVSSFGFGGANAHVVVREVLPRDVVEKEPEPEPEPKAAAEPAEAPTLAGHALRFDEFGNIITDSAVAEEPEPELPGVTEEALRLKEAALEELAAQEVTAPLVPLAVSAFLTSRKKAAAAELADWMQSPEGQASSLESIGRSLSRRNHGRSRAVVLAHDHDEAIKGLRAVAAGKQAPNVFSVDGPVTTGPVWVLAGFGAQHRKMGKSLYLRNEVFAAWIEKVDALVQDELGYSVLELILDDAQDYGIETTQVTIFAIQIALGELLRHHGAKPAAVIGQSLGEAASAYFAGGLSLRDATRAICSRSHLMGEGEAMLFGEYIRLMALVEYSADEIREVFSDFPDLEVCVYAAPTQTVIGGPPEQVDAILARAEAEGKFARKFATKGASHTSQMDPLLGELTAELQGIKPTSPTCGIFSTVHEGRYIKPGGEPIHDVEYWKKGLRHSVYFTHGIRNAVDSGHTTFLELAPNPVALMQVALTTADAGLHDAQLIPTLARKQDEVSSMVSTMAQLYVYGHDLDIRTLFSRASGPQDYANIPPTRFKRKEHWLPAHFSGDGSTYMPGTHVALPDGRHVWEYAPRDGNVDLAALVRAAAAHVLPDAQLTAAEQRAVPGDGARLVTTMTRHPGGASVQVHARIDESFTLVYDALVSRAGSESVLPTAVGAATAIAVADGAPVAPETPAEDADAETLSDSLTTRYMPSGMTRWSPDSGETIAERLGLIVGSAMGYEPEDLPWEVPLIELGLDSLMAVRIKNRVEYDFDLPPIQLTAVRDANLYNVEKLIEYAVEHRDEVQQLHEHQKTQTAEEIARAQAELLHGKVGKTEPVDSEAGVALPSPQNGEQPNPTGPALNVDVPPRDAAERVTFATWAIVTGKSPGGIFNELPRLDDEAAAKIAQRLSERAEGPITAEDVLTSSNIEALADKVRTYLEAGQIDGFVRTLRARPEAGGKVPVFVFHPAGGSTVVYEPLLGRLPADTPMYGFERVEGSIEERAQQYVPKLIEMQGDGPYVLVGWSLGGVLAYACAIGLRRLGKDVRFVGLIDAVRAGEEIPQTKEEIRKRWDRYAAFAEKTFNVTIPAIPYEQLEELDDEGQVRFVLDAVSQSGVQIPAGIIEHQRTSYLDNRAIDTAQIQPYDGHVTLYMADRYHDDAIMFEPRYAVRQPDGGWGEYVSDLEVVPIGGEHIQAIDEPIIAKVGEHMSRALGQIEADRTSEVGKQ
Format: functional
Set-up: scale not given: in the data most compounds retested in dose-response had high values

SMILES | Percent Effect [%]
Cc1nc(-c2ccc(Cl)s2)sc1C(=O)O | 11.9
CCC(CNC(=O)COC)Oc1cccc(F)c1 (stereo not given) | 60.4
CC(C)Nc1nc2c(cc1C(=O)NCC1CC1)CCN(S(C)(=O)=O)CC2 | 85.6
O=C(Nc1nc2c(s1)CN(S(=O)(=O)C1CC1)CC2)c1cccc(Cl)c1 | 75.5
CCc1ccc(C(O)CN2CCN(c3cccc(OC)c3)CC2)cc1 (stereo not given) | 56.5
CC(=O)c1ccc(N2CCCC(CO)(Cc3ccccc3F)C2)nc1 (stereo not given) | -9.09
CC[C@H](C)[C@H](N)C(=O)Nc1nc(-c2cnc(N(C)C)nc2)cs1 | 146
Cc1nc(CO[C@H]2CN(Cc3ccccn3)[C@@H]3CCCO[C@H]23)cs1 | 1.71
c1cncc(CO[C@H]2CC[C@H]3[C@@H]2OCCN3C2CCOCC2)c1 | 2.72
Cc1cc(C(=O)NCc2cc(C)oc2C)no1 | 59.4
O=C(N[C@@H]1CN(c2ncccn2)C[C@@H]2CCCO[C@@H]21)c1cnccn1 | -18
Cc1cnn(CCNCC(=O)NCCOc2ccccc2)c1 | -11.4
Cc1csc2ncc(-c3ccnc(N4CCCC4)n3)c(=O)n12 | 137
Cc1noc(C)c1C(=O)N1C[C@H]2CC[C@@H]1CN(c1cnccn1)C2 | -13.5
Cc1nc2c(c(N(C)C)n1)CCN(C(=O)c1ccc(N)nc1)C2 | -0.177
CCc1nc2n(n1)CC(NCc1ncc(-c3ccccc3)o1)CC2 (stereo not given) | 108
O=C(NCCCO)C1(N2CCCCC2)Cc2ccccc2C1 | -29.6
Cc1cnn(CC2CCCN2Cc2cc(=O)n3ccccc3n2)c1 (stereo not given) | 2.94
Cc1nnc(C[C@@H]2COC[C@H]3CN(C(=O)c4ccco4)C[C@@H]23)o1 | -27.6
Cc1c(C(=O)NCCCC(N)=O)sc2ccc(F)cc12 | 0.295
Cc1ccoc1-c1nnc(CN2CCOC(Cn3cccn3)C2)o1 (stereo not given) | -3.25
CN(C)C(=O)c1cn[nH]c1C1(C)CCCN(Cc2ccccn2)C1 (stereo not given) | -25
O=C1CO[C@H]2CN(C3CCOCC3)C[C@H]2N1Cc1ccncc1 | -35.6
c1cnc(NC[C@H]2OC[C@@H]3CCN(Cc4ccsc4)C[C@@H]32)nc1 | -14

SMILES | Percent Effect [%]
Cc1ccc(CN2CC[C@H]3O[C@@H](C(=O)N4CCCO4)CC[C@H]32)s1 | -20.3
CCc1cnc(N2CC[C@H]3[C@@H]2CCC(=O)N3CC2CCOCC2)nc1 | 88.2
c1cncc(COC[C@H]2CC[C@H]3[C@H](CCN3Cc3cccs3)O2)c1 | -37.9
CC(=O)N1[C@@H](C(=O)NCC2CC2)C[C@@H]2CN(Cc3ccco3)C[C@@H]21 | -5.84
CN(C)C(=O)N[C@@H]1CN(C2CCOCC2)[C@@H]2CCCO[C@@H]21 | -25.3
CN1CCC(NC(=O)c2cc(Cl)cc(Br)c2O)C1=O (stereo not given) | 11.2
O=S(=O)(C1CC1)N1CCO[C@@H]2CN(Cc3ccco3)C[C@@H]2C1 | -22.6
Cc1cccc(-c2ccc(C(=O)NCC3CCOC3)c(=O)[nH]2)c1 (stereo not given) | -6.84
COCCNc1nc2c(c(NCc3ccncc3)n1)CCNCC2 | -8.09
Cc1nc(CN2C(=O)CC[C@@H]3[C@H]2CCN3C(=O)C2CCOCC2)cs1 | -22.6
Cc1c(C(=O)N2CCOCC2)nnn1-c1ccc2ncccc2c1 | 67.3
CN(C)C(=O)CO[C@H]1CN(Cc2ccsc2)[C@@H]2COC[C@H]12 | -4.76
CC(C1CC1)N(C)C(=O)c1cnc(-c2ccc3c(c2)OCO3)s1 (stereo not given) | -13
O=C(C[C@@H]1COC[C@H]2CN(C3CCC3)C[C@@H]12)NCc1cccnc1 | 0.641
Cc1noc([C@@H]2C[C@H]3OCC[C@H]3N(S(C)(=O)=O)C2)n1 | -22.1
Cn1cc(-c2ccnc(NCC3CCN(Cc4ccccc4)C3)n2)cn1 (stereo not given) | 60.9
O=C(c1cnn(-c2ccccc2)c1)N1CCN(c2cnccn2)CC1 | -16.8
N#Cc1cccnc1N1CCCC(CO)(CCOc2ccccc2)C1 (stereo not given) | -13.7
c1cc(CN2CC[C@H]3CO[C@H](CN4CCOCC4)[C@H]3C2)cs1 | -3.35
Cn1cc(NC(=O)c2cc[nH]n2)cc(Cl)c1=O | 70.5
O=S(=O)(NCC1CCN(c2cnccn2)CC1)c1cccs1 | 45.5
CN(C)C(=O)CO[C@@H]1CC[C@H]2[C@H]1OCCN2c1ncc(F)cn1 | -1.97
O=C(c1ccnnc1)N1CCN2C[C@H](Oc3cccnc3)C[C@H]2C1 | -17.2
Cc1ncc2c(n1)CN(CC1CCCCO1)CC2 (stereo not given) | -13.3

SMILES | Percent Effect [%]
CNC(=O)c1cc2c(nc1N(C)C)CCN(C)CC2 | -20.6
Cc1cnc(N2CCCC(O)C2)nc1-c1ccnn1C (stereo not given) | 5.81
c1ccc2oc(CN3CCCCC3Cn3cncn3)nc2c1 (stereo not given) | -0.333
O=S(=O)(NC[C@H]1C[C@@H]2CCN1C[C@@H]2CN1CCCC1)c1ccc(Cl)cc1 | 2.53
Cc1nc(N2CCCC2)ncc1C(=O)Nc1ccc(Br)cc1 | -0.502
Cc1ccc(NC(C)(C)c2nnnn2-c2ccc(Cl)cc2)c(C)c1 | 43.2
CC/C=C(\C)CN1CCC(CNC(=O)c2ccnc(N)c2)C1 (stereo not given) | -25.3
C[C@H](NC(=O)c1cccc(CCC(C)(C)O)c1)C(N)=O | 54
Cc1nn(C)cc1-c1ccnc(N(C)Cc2ccc(F)cc2)n1 | -13.2
O=C1[C@@H]2CCN(C3CCOCC3)C[C@@H]2OCCN1Cc1cccnc1 | -7.59
CN1C(=O)C[C@@H]2[C@@H]1CCN2S(=O)(=O)Cc1ccccc1 | -11.3
O=C(Cc1ccsc1)N1C[C@@H]2OCCN(CC3CCCO3)[C@@H]2C1 (stereo not given in full) | -0.843
NCC1[C@H]2CN(Cc3cccc(Cl)c3)C[C@@H]12 (stereo not given in full) | -29.5
O=C(O)c1csc(S(=O)(=O)Nc2cccc(OC(F)F)c2)c1 | 24.7
CCOC(=O)[C@]12CCCN(Cc3cccs3)C[C@H]1CN(C(C)C)C2 | -0.678
CCC(CC)CN1C[C@@H]2OCCN(Cc3cnn(C)c3)[C@@H]2C1 | -3.42
CC(C)N1CCO[C@H]2CN(Cc3cc[nH]n3)C[C@H]21 | -16.1
COCC(=O)Nc1cnc(N2CCOCC2)nc1 | -16
c1csc(-c2noc(CCCN3CCCC3Cn3cccn3)n2)c1 (stereo not given) | -2.79
CCN1C[C@H]2CCN(C(=O)Nc3ccccc3C)CC[C@H]2S1(=O)=O | -46.2
Fc1cccc(CN2C[C@@H]3COC[C@]3(COCc3ccncc3)C2)c1 | 0.554
O=C1CC[C@H]2CN(Cc3cccc(F)c3)CC[C@H]2N1CCc1c[nH]cn1 | -22.1
